# Sampled rows, rich in hits. Any-hit rate of the full collection: about 3.5%.
# FBW7 act: human FBW7 E3 ligase activation, primary screen; normalized activity (activation), % at 26.1 µM; 0.13% of 650,000 active; AlphaScreen FBW7–phospho-cyclin E peptide binding, activator screen; Q969H0; in the data active means normalized activity above about 1.9%;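 further: purified mutant Fbw7 with reduced substrate affinity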
# GPR151 ag: activators of human GPR151. 1% of 650,000 active. PathHunter beta-arrestin GPR151 cells, luminescence. activation, % at 11.2 µM; in the data active means activation above about 4.9%;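 further: 0% = median of compound wells and 100% = cells with positive control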
# MITF primary: blocks human microphthalmia-associated transcription factor. O75030. AlphaScreen MITF homodimerization, bead proximity signal. inhibition, % at 2.6 µM. 0.91% of 650,000 active; in the data active means inhibition above about 50%;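 further: 0% = vehicle wells with protein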
# Target sequence (O75030 whole entry, looked up): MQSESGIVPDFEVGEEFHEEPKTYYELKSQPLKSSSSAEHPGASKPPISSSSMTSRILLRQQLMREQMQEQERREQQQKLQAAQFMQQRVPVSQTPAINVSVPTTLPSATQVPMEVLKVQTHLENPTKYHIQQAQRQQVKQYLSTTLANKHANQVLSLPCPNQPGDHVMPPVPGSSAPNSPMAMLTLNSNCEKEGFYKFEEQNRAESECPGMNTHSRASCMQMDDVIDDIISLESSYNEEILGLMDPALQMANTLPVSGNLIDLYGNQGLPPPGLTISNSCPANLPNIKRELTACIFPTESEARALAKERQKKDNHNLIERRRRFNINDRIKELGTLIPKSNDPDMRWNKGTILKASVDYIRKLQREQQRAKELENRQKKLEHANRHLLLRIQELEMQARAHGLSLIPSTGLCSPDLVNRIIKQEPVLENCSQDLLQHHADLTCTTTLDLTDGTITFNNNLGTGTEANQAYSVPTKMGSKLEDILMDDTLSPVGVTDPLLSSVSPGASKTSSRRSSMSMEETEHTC
# TEAD-YAP inh: TEAD-YAP interaction inhibition; inhibition, % at 9.12 µM; AID 1259422; 1.4% of 640,000 active; HEK-TIYL cells, TEAD-Gal4/YAP UAS-luciferase luminescence; in the data active means inhibition above about 32%;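 further: 0% = median of test compound wells and 100% = reference inhibitor wells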
# GPR151 confirm: confirmation of human GPR151 activators; shares compounds with GPR151 ag; GPR151 PathHunter beta-arrestin cells, luminescence, 90 min; % of EA-reagent control over plate median; activation, % at 11.2 µM; 6,700 tested, under 10 active; AID 1508609;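 active means mean percent activation across replicates above the confirmation screen cutoff of 4.91%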
# GPR119 counter: GPR119 activation, counter-screen for GPR151 activators | GPR119 PathHunter beta-arrestin cells, luminescence, 90 min; 0 = compound-well median, 100 = enzyme-acceptor control | 0.3% of 6,700 active | shares compounds with GPR151 ag | activation, % at 11.2 µM;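 active means mean percent activation in the counterscreen above 29.09%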;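 further: counterscreen on off-target GPR119 to flag nonselective hits from the GPR151 activator screen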
# * = called active by the depositor; x = no result given; ! = not confirmed by another sample.
SMILES,FBW7 act,GPR151 ag,MITF primary,TEAD-YAP inh,GPR151 confirm,GPR119 counter
CC(=O)c1cccc(NC(=O)c2cnn3c(C(F)(F)F)cc(-c4ccco4)nc23)c1,0,5.1*,-9,4,1,1
N#C/C(=C/c1ccc(I)o1)C(=O)Nc1ccc(Cl)cc1,0,1,5,-22,x,x
Oc1cccc(C=Nc2ccc(Br)cc2)c1O,0,3,-14,-6,x,x
COc1c(Cl)cc(C(=O)NCc2ccc3c(c2)OCO3)cc1Cl,0,5.9*,0,-6,0,-8
CC(C)(O)C#Cc1ccc(C(=O)NC(Cc2c[nH]c3ccccc23)C(=O)O)cc1 (centres undefined),0,12*,-2,-3,1,7
CC(C)Cn1c(=O)[nH]c2nc(-c3cnn(C)c3)cnc21,0,0,11,0,x,x
CNC(=O)c1ccc(OC)c(S(=O)(=O)N2CCC(C)CC2)c1,1,5.4*,7,6,0,-7
COC(=O)c1ccc2c(=O)n(CCc3ccc(S(N)(=O)=O)cc3)c(SCc3c(F)cccc3F)nc2c1,0,16*,23,0,0,1
Cn1cccc1C(=O)OCC(=O)NC(=O)NCc1ccccc1,0,6.2*,7,3,2,13
COc1ccc(C(=O)CC2(O)C(=O)N(C(C)C)c3ccccc32)cc1 (centres undefined),0,12*,-17,-4,0,-9
CCCCCc1ccc(OCCOCCn2c[n+](C)c3ccccc32)c(CCCCC)c1,0,4.9*,-1,52*,0,-1
CC(Oc1c(Cl)cccc1Cl)C1=NCCN1 (centres undefined),1,4.9*!,-1,7,0,2
CCN1CCN(C(=O)CN(c2cc(Cl)ccc2C)S(C)(=O)=O)CC1,0,1,6,7,x,x
CN1CCN(C(=S)Nc2cccc(Cl)c2)CC1,0,2,14,6,x,x
COc1cc(OC)cc(C(=O)NCc2ccccc2Cl)c1,0,-1,6,9,x,x
CCOC(=O)N1CCc2c(sc(NC(=O)c3ccc(Br)s3)c2C#N)C1,0,9.1*,9,3,0,5
CSCC(=O)N1CCc2ccc(NC(=O)c3ccncc3)cc2C1,0,0,-1,2,x,x
O=C(NS(=O)(=O)c1ccccc1)c1cccc(Br)c1,0,5.9*,12,1,0,-18
C(=C\c1nn2c(Cc3ccccc3)nnc2s1)/c1cccs1,0,2,0,-10,x,x
NC(=O)C1(N2CCCCC2)CCN(C(=O)Nc2ccc(F)cc2F)CC1,0,5.9*,3,-3,1,5
Cc1cccc(NC(=O)Nc2cnn(-c3cccc(C(=O)Nc4ccnc(C)c4)c3)c2)c1,0,6.6*,-5,25,-1,-6
Cc1ccccc1NC(=S)NCc1cccnc1,0,8.3*,5,10,1,2
COc1ccccc1CNC(=O)c1ccc(N2CCN(c3ccccn3)CC2)c([N+](=O)[O-])c1,0,0,18,5,x,x
O=C(COC(=O)c1ccc(OC(F)(F)F)cc1)NNC(=O)c1cccs1,0,0,12,-7,x,x
CN1CCN(C(c2cccnc2)c2ccc3cccnc3c2O)CC1 (centres undefined),0,0,34,0,x,x
SMILES,FBW7 act,GPR151 ag,MITF primary,TEAD-YAP inh,GPR151 confirm,GPR119 counter
COc1ccc(OC)c(C2C(C(N)=O)=C(C)Nc3nc(CCCO)nn32)c1 (centres undefined),1,7.7*,21,-8,1,-2
COc1ccc(-c2noc(N3CCCC(C(=O)NC4CCCc5ccccc54)C3)n2)cc1 (centres undefined),0,5.6*,-3,7,1,-2
Cc1ccc2cc3c(nc2c1C)OCCN(C(=O)c1ccco1)C3,0,5.7*,16,6,0,-5
CC(C)NC(=O)C1CCCN(S(=O)(=O)c2cccs2)C1 (centres undefined),0,0,-7,2,x,x
COc1ccccc1C(=O)NC(=S)NNC(=O)c1ccccc1C,0,0,17,-8,x,x
CC(=O)CC(C)C(=O)N1CCCC(c2nc(C)ncc2-c2cccc(C)c2)C1 (centres undefined),0,6.4*,0,-3,1,-2
COc1ccc(CC(=O)Nc2nc3c(s2)C(=O)CC(C)(C)C3)cc1,0,0,-5,1,x,x
Cn1c(CNc2ccc(Cl)cc2[N+](=O)[O-])c(C#N)c2ccccc21,0,3,-11,-14,x,x
CCOC(=O)CCNC(=O)N1CCCC(CCC(=O)N(C)CCc2ccccn2)C1 (centres undefined),0,0,-6,-4,x,x
Cc1cc(C(C)(C)C)ccc1OCCCn1ccnc1,0,1,19,4,x,x
COC1(OC)N=C(N)C2(C#N)C(c3cccc(OCc4ccccc4)c3)C12C#N (centres undefined),0,-1,35,-3,x,x
COc1ccc(CNS(=O)(=O)c2ccc3[nH]c(=O)ccc3c2)cc1,0,6.6*,8,3,0,-6
Cc1cc(=O)oc2c1ccc1oc(C(=O)c3ccc(Cl)cc3)c(C)c12,0,5.7*,-3,-5,0,1
O=C(Oc1ccccc1Br)c1cccc(S(=O)(=O)N2CCOCC2)c1,0,0,-1,2,x,x
COc1cc(/C=C2/NC(=O)NC2=O)c(Br)cc1O,0,0,-2,10,x,x
Cc1ccc2nc(NC(=O)COc3ccc(Cl)cc3Cl)sc2c1,0,-1,14,3,x,x
COc1ccc(CCn2ccc(-c3sc(NCc4ccco4)nc3C)n2)cc1,0,8.0*,-2,2,0,0
CC(C)c1c(-c2ccccc2)[n+](=O)c2c(n1[O-])CCCCC2,0,5.2*,-6,0,-1,3
COc1ccc(NCCC(=O)c2ccc([N+](=O)[O-])cc2)c(OC)c1,0,5.2*,3,9,-1,-10
COc1ccc([N+](=O)[O-])cc1N=Cc1ccc(C#N)cc1,0,5.1*,-6,1,0,6
COC(=O)c1c(NC(=O)/C(C#N)=C/c2cccc([N+](=O)[O-])c2)sc2c1CCCC2,0,1,5,2,x,x
CC#CCN1C(=O)NC(CCc2ccccc2)(C2CCN(Cc3ccccn3)CC2)C1=O (centres undefined),0,2,-2,-3,x,x
COc1ccc(CCN(C)CCCC(C#N)(c2cc(OC)c(OC)c(OC)c2)C(C)C)cc1OC (centres undefined),0,5.6*,-5,-4,-1,-14
Cc1ccc(S(=O)(=O)N2CCN(CC3CC=CCC3)CC2)cc1 (centres undefined),0,0,34,1,x,x
COc1ccc2cccc(NC(=O)c3ccco3)c2n1,0,6.4*,8,-1,0,9
COc1ccc(N(CCCN2C(=O)c3cccc4cccc(c34)C2=O)C(=O)c2cc(Cl)cc(Cl)c2)cc1,0,-1,-2,4,x,x

# Assay outcomes from PubChem.
